Values joined by “and” are separate entries in the source; they are usually repeats but may differ in a detail not shown here. Equal entries are not always repeated.
Key:
Format in all cases: functional
Plasmodium falciparum [1] = assay: GSK_TCMDC: Inhibition of Plasmodium falciparum 3D7 in whole red blood cells, using parasite LDH activity as an index of growth. Test compounds present at 2uM
Plasmodium falciparum [2] = assay: GSK_TCMDC: Inhibition of Plasmodium falciparum Dd2 in whole red blood cells, using parasite LDH activity as an index of growth. Test compounds present at 2uM
HepG2 = assay: GSK_TCMDC: Percent inhibition of human HepG2 cell line. Test compounds present at 10uM.

| Compound | Inhibition (Plasmodium falciparum [1]) | Inhibition (Plasmodium falciparum [2]) | Inhibition (HepG2) |
| --- | --- | --- | --- |
| CCC(C)CC(=O)Nc1ccc(OC)c(S(=O)(=O)N[C@@H]2CCN(C#N)C2)c1 (some centres not stated) | 94% | 77% | 16% |
| CCN1CCN(CCCNc2c3ccc(Cl)cc3nc3ccc(OC)cc23)CC1.Cl | 97% | 100% | 34% |
| CCOC(=O)N1CCN(CCCNc2c3ccccc3nc3ccccc23)CC1.Cl | 90% | 20% | 5% |
| Cc1ccc(N2C(N)=NC(N)=NC2(C)C)cc1.Cl | 96% | 20% | 43% |
| CC(CN(C)C)C(=O)Nc1ccc(-c2ccc(-c3nc4ccccc4[nH]3)s2)cc1 (configuration not stated) | 100% | 86% | 14% |
| COC(=O)c1ccc2nc(-c3ccc(/C=C/C(=O)NC4CCN(Cc5ccccc5)CC4)cc3)[nH]c2c1 | 100% | 88% | 12% |
| c1cc(Cc2ccc(Nc3c4ccccc4nc4ccccc34)cc2)cc(Nc2c3ccccc3nc3ccccc23)c1 | 100% | 100% | 91% |
| Cc1cc(N[C@@H](Cc2ccccc2)C(=O)NC2CCCC2)nc(NCCOc2ccccc2)n1.O=C(O)C(F)(F)F | 98% | 48% | 40% |
| CN1CCC(NCc2cccc(-c3ccc(S(=O)(=O)NCCc4ccccn4)cc3)c2)CC1.O=C(O)C(F)(F)F | 95% | 1% | 10% |
| Cc1cccc(NC(=O)Nc2cccc(-c3ccc(-c4nc5cc(C(F)(F)F)ccc5[nH]4)cc3)c2)c1 | 100% | 94% | 44% |
| CC(=O)Oc1c(C2CCN(CCCCNC(=O)c3ccc(-c4ccc(C#N)cc4)cc3)CC2)ccc2c1CCCC2 | 88% | 52% | 21% |
| CC(C)N1CCN(C(CN2CCN(CCCOc3cccc(-c4ccccc4)c3)CC2)c2ccc(F)cc2)CC1.Cl (configuration not stated) | 100% | 99% | 100% |
| O=C(c1ccc(OCCn2ccnc2)cc1)N1CCC(c2ccc(Br)cc2)C1 (configuration not stated) | 100% | 99% | 49% |
| COc1ccc(-c2cc(C(=O)N[C@@H](Cc3ccccc3)C(=O)NCCN3CCCCC3)ccc2O)cc1 | 96% | 0% | 0% |
| COc1ccccc1CC1CCCN(C2CCC(NC(=O)c3cc4ccccc4[nH]3)CC2)C1 (configuration not stated) | 98% | 21% | 23% |
| CC(=O)c1ccc(-c2ccc(C(=O)NCCCCN3CCC(c4ccc5c(c4OCC(N)=O)CCCC5)CC3)cc2)s1 | 90% | 4% | 26% |
| Cc1ccc(NC(=O)NC2CCN(CCC(NC(=O)Cc3ccccc3)c3ccc(Cl)c(Cl)c3)CC2)cc1 (configuration not stated) | 100% | 2% | 16% |
| CS(=O)(=O)c1ccc(CNCc2cccc(-c3ccc(-c4nc5cc(C(F)(F)F)ccc5[nH]4)cc3)c2)cc1.O=C(O)C(F)(F)F | 100% | 96% | 31% |
| Cc1cc(N2CCCN(CC3CCCCC3)CC2)nc(Nc2ccc(Br)cc2)n1 | 95% | 54% | 24% |
| COc1ccc2nccc(N3CCC(NCCNCc4cc5c(cn4)OCCO5)C3)c2n1.Cl (configuration not stated) | 99% | 3% | 8% |

| Compound | Inhibition (Plasmodium falciparum [1]) | Inhibition (Plasmodium falciparum [2]) | Inhibition (HepG2) |
| --- | --- | --- | --- |
| CNC(=O)c1cnc(Nc2ccc(OCC(O)CN(C)C)cc2)nc1Nc1cccc(Br)c1.O=C(O)C(F)(F)F (configuration not stated) | 100% | 100% | 68% |
| COc1ccc2nccc([C@@H](O)CN3CCC(NCc4ccc5c(c4)NC(=O)C(C)S5)CC3)c2c1.O=C(O)C(=O)O (some centres not stated) | 99% | 72% | 7% |
| Cc1cccc2c(/C=C/C(=O)NC3CCC(CCN4CCc5ccc(C#N)cc5CC4)CC3)c[nH]c12.Cl (configuration not stated) | 91% | 49% | 18% |
| NCc1ccc(CNCc2ccc(-c3ccc(-c4nc5cc(C(F)(F)F)ccc5[nH]4)s3)cc2)cc1.O=C(O)C(F)(F)F | 95% | 92% | 34% |
| CC(C)(CNC(=O)[C@@H]1CCCN(CCOc2ccc(Cl)cc2)C1)c1nc(-c2ccc(Cl)c(O)c2)c(-c2ccncc2)[nH]1.Cl | 92% | 57% | 58% |
| COc1ccc(C2CCC(NCCCCNC(=O)c3ccc(NC(=O)c4ccc(Cl)cc4)cc3)CC2)cc1 (configuration not stated) | 99% | 7% | 23% |
| Cc1cccc2nc(-c3ccc(-c4cccc(CN5CCN(CC6CCCN(C)C6)CC5)c4)s3)[nH]c12.O=C(O)C(F)(F)F (configuration not stated) | 100% | 99% | 47% |
| Cc1cccc2nc(-c3cccc(-c4cccc(NC(=O)Nc5ccc(Cl)cc5)c4)c3)[nH]c12 | 100% | 94% | 23% |
| Cl.NCC1(c2nc(-c3ccc(Cl)c(O)c3)c(-c3ccncc3)[nH]2)CCCCC1 | 98% | 98% | 48% |
| CCc1cn2c3c(cc(C(=O)N[C@@H](Cc4ccccc4)[C@H](O)CNC4CCOCC4)cc13)N(C)S(=O)(=O)C2.O=CO | 99% | 98% | 13% |
| Cc1cccc2nc(-c3cccc(-c4ccc(NC(=O)C(C)CN(C)C)cc4)c3)[nH]c12 (configuration not stated) | 100% | 100% | 29% |
| Br.CCn1c2c(c(=N)c3ccccc31)CCC2 | 83% | 61% | 11% |
| CCCc1cc(=O)[nH]c(-n2nc(C)cc2NC(=O)C(CC)c2ccccc2)n1 (configuration not stated) | 94% | 63% | 41% |
| CC(=O)Nc1cccc(C(=O)Nc2ccc(-c3cccc(-c4nc5cccc(C)c5[nH]4)c3)cc2)c1 | 100% | 50% | 86% |
| O=C(CSc1nc2ccccc2c(=O)n1CC1CCCO1)Nc1cc(C(F)(F)F)ccc1Cl (configuration not stated) | 97% | 95% | 12% |
| CNc1nc(N/N=C/c2cc3c(cc2[N+](=O)[O-])OCO3)nc(Nc2cccc(C(F)(F)F)c2)n1 | 100% | 60% | 0% |
| Cn1cncc1C(=O)Nc1cccc(-c2ccc(-c3nc4ccccc4[nH]3)cc2)c1 | 99% | 11% | 0% |
| CC(C)(C)C(=O)Nc1ccccc1Oc1ccc(Cl)cc1 | 92% | 96% | 54% |
| COc1ccc2ccccc2c1CCCCN1CCN(CC(c2ccc(F)cc2)N2CCN(C3CCCC3)CC2)CC1.O=C(O)C(F)(F)F (configuration not stated) | 88% | 51% | 88% |
| Clc1ccc2c(NN=Cc3ccccc3)ccnc2c1 | 100% | 94% | 0% |

| Compound | Inhibition (Plasmodium falciparum [1]) | Inhibition (Plasmodium falciparum [2]) | Inhibition (HepG2) |
| --- | --- | --- | --- |
| CC(C)c1ccc(NC(S)=NN=Cc2ccccn2)cc1 | 100% | 98% | 47% |
| Cc1c(C(=O)Nc2cc(Sc3ccc(F)cc3)cc([N+](=O)[O-])c2)sc2ncn(Cc3ccccc3F)c(=O)c12 | 98% | 45% | 2% |
| COc1nc2c(CCN3CCC(NCc4ccc5c(n4)NC(=O)CO5)CC3)c(Cl)cnc2cc1F.Cl | 99% | 40% | 17% |
| CCC(C)OC(=O)C1=C(C)NC2=C(C(=O)CC(c3ccc(OC)c(OC)c3)C2)C1c1ccc(O)cc1 (configuration not stated) | 100% | 97% | 3% |
| CC[C@H]1CN2CCc3cc(OC)c(OC)cc3[C@@H]2C[C@@H]1C[C@H]1NCCc2cc(OC)c(OC)cc21 [EMETINE] | 100% | 99% | 43% |
| Cc1cccc2nc(-c3ccc(-c4ccc(CN5CCC(C(N)=O)CC5)cc4)cc3)[nH]c12.O=C(O)C(F)(F)F | 91% | 32% | 8% |
| CCCCCCN1CCN(Cc2cccc(NC(=O)c3cc4ccccc4s3)c2)CC1.O=C(O)C(F)(F)F | 93% | 68% | 20% |
| Cc1cc(C)cc(OCC(O)CN(Cc2cc(Cl)cc(Cl)c2)C(=O)Nc2ccccc2Cl)c1 (configuration not stated) | 93% | 37% | 0% |
| CCCc1ccc(S(=O)(=O)NC2CCN(c3ccnc(Nc4ccc(OC)cc4)n3)C2)cc1 (configuration not stated) | 89% | 45% | 42% |
| Cl.Oc1ccc2c(c1CNC1CCCCC1)CCCC2 | 98% | 94% | 0% |
| c1nc(CCNc2nc(Nc3ccc4c(c3)OCO4)nc(NC3CCCC3)n2)c[nH]1 | 80% | 0% | 0% |
| N#Cc1cccc(Nc2ncc3c(-c4cccc(NC(=O)Cc5cccc(Cl)c5)c4)c[nH]c3n2)c1.O=C(O)C(F)(F)F | 100% | 95% | 0% |
| CC(C)CCN1CCCN(Cc2ccc(C(=O)Nc3ccc(C(C)(C)C)cc3)cc2)CC1.O=C(O)C(F)(F)F | 92% | 12% | 49% |
| O=C(Nc1ccc2c(c1)CCC2)c1cnc(N2CCN(c3ccncc3)CC2)c(Cl)c1.O=C(O)C(F)(F)F | 100% | 48% | 33% |
| CC(=O)Nc1cccc(C(=O)Nc2cccc(-c3cccc(-c4nc5ccccc5[nH]4)c3)c2)c1 | 100% | 66% | 41% |
| O=C(Nc1ccc(Cl)cc1)c1ccc(CN2CCCN(Cc3cccc(O)c3)CC2)cc1.O=C(O)C(F)(F)F | 100% | 69% | 52% |
| COc1ccccc1N1CCN(Cc2cc(C(C)C)c(C)cc2O)CC1 | 97% | 98% | 7% |
| COc1ccc2nccc([C@@H](O)CN3CCC(NCc4nc5c(cc4Cl)SCC(=O)N5)C(F)C3)c2c1.Cl (some centres not stated) | 94% and 99% | 94% and 100% | 20% and 10% |
| Cc1ccccc1Nc1cc(Nc2ccccc2C)c2ccccc2n1 | 96% | 93% | 28% |
